Compounds with a hit are over-represented: about 10% of the library has one in this group of screens.
KB-3-1 tox – KB-3-1 parental cell cytotoxicity. KB-3-1 viability, CellTiter-Glo ATP luminescence, 72 h. Potency, µM (highest dose often 46.1 µM), hits mostly cytotoxic. 400,000 compounds, 1.4% hits. AID 1347075; also: % is scaled to controls: 0 for no effect and ±100 for the full control effect; nearly all actives have a fitted effect of over 60% in size
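Parental KB-3-1 adenocarcinoma cells in phenol-red-free DMEM with 10% FBS were pin-treated with compounds at several concentrations, incubated 72 h at 37 °C, and viability read by CellTiter-Glo luminescence; concentration-effect curves were fitted after normalization.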
SW480 rereplic – DNA re-replication induction in SW480 cells | 340,000 compounds, 1.8% hits | SW480 DNA re-replication, Hoechst DNA content imaging, 48 h | Potency, µM (titrated, usually from 46.1 µM), without a hit: at the top dose re-replication activation, usual class: activators; also: % of control where 0% means no effect; nearly all actives have a fitted effect of over 55% in size
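Per well, 250 cells were exposed to pinned compound for 48 hr. Nuclear DNA was visualised with Hoechst (40 min, 37 C) and total object intensity recorded by fluorescence scanning.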
MCF10A rerep – inducers of DNA re-replication in MCF 10A breast cells. MCF 10A DNA re-replication, Hoechst nuclear intensity, 48 h. Potency, µM (titrated, usually from 46.1 µM), for inactives: at the highest dose activity, positive = re-replication, usual class: activators. 350,000 compounds, 2.9% hits. AID 624296; also: % of control where 0% means no effect; nearly all actives have a fitted effect of over 50% in size
KB-V1 cytotox – KB-V1 MDR subline cytotoxicity | 400,000 compounds, 3.4% hits | KB-V1 MDR cells viability, CellTiter-Glo, 72 h | AID 1347076 | Potency, µM (doses to about 46.1 µM), usual class: cytotoxic; also: % is scaled to controls: 0 for no effect and ±100 for the full control effect; nearly all actives have a fitted effect of over 60% in size
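KB-V1 cells (P-gp-expressing MDR subline of KB-3-1) in phenol-red-free DMEM with 10% FBS were exposed to library compounds over a concentration series for 72 h at 37 degrees C. Viability read by CellTiter-Glo luminescence; concentration-effect curves fitted after normalization.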
RORgamma inh – inhibitors of mouse ROR gamma transcriptional activity; Drosophila S2 Gal4-RORgamma UAS-luciferase reporter, 20 h; Potency, µM (top dose mostly 53.6 µM), without a hit: top-dose activity change, negative = inhibition, hits mostly inhibitors; 310,000 compounds, 5.4% hits; also: % is scaled to controls: 0 for no effect and ±100 for the full control effect; nearly all actives have a fitted effect of over 60% in size
Target sequence (P51450 whole entry, looked up, the tested form may be a part): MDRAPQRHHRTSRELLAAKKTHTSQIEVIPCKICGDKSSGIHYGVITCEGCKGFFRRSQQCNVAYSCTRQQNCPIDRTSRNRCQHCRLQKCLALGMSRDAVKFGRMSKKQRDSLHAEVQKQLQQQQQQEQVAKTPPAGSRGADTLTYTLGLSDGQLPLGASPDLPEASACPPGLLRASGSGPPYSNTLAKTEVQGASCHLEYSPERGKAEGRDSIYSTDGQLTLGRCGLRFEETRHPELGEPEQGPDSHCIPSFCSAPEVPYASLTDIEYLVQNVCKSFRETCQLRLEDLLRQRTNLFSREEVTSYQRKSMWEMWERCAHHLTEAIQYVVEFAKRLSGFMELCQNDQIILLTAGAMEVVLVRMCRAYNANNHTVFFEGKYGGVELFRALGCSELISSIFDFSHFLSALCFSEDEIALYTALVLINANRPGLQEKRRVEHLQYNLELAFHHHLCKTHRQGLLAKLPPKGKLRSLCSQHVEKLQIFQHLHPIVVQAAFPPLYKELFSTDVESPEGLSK
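Luciferase reporter read in Schneider cells carrying Gal4-RORγ (mouse) and UAS-Photinus luciferase; cells given compound 1 h before 700 uM copper sulfate induction, then incubated 20 h at ambient temperature.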
VP16 counter – Gal4-VP16 reporter inhibition counter-screen. Drosophila S2 Gal4-VP16 UAS-luciferase, luminescence, 20 h. Potency, µM (top dose mostly 53.6 µM), without a hit: at the highest dose activity, negative = inhibition, hits mostly inhibitors. 310,000 compounds, 3.5% hits. AID 2546;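 also: Gal4-VP16 expression switched on by copper sulfate through the metallothionein promoter; % is scaled to controls: 0 for no effect and ±100 for the full control effect; nearly all actives have a fitted effect of over 50% in size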
* = called active by the depositor; i = inactive; ? = inconclusive; nt = no result given; [ ] = another dose, or the depositor's remark. Calls follow the shape of the dose curve; as a rule, active = well fitted curve in the direction sought with a large enough effect; inconclusive = small, poorly fitted or top-dose-only effect, or another doubt; inactive = no such curve, though single readings can be large; an effect the other way counts as inactive or inconclusive. Potency is read from the fitted curve at half-maximal effect.

SMILES | KB-3-1 tox | SW480 rereplic | MCF10A rerep | KB-V1 cytotox | RORgamma inh | VP16 counter
Cc1cc(NC(=O)CSc2nc(-c3ccco3)cc(C(F)(F)F)n2)no1 | 0.82µM* | 0.731µM* | 3.26µM* | ? | -3.9% | -26.4%
CCc1cc2cc(C)cc(C)c2[nH]c1=S | i | -6.3% | 7.0% | i | 7.08µM* | -20.2%
CCOC(=O)C1=C(N)n2c(s/c(=C\c3ccco3)c2=O)=C(C(=O)OC(C)C)C1c1ccco1 (centres undefined) | i | 14.7% | 2.8% | i | ? | -29.3%
Cn1ccc(C(=O)NC(=S)N2CCSCC2)n1 | i | -0.8% | 8.0% | i | 11.2µM* | -10.2%
CN1C(=O)Cc2cc(S(=O)(=O)CCC(=O)Nc3ccc(Cl)cc3)ccc21 | i | nt | nt | i | nt | nt
O=C(Nc1nnc(C2=COCCO2)o1)c1ccc(S(=O)(=O)N2CCOCC2)cc1 | i | -18.0% | 18.7% | i | 11.2µM* | -2.1%
c1ccc(-c2nc(-n3ccnc3)nc(-n3ccnc3)n2)cc1 | i | 8.0% | ? | ? | ? | 4.5%
CCOC(=O)C1CCCN(C(=O)c2cc(C)oc2C)CC1 (centres undefined) | i | nt | nt | i | nt | nt
Cc1cccc(C)c1NC1=NC2(CCCCC2)N=C(N)N1 | i | -21.9% | -0.2% | i | -19.2% | -6.9%
CN(C)Cc1c(O)ccc2c(-c3ccccc3)cc(=O)oc12 | i | -7.5% | -20.5% | i | 0.2% | 3.0%
C(=C\c1ccccc1)/CN1CCN(C(c2ccccc2)c2nnnn2Cc2ccccc2)CC1 (centres undefined) | ? | nt | nt | i | nt | nt
Fc1ccc(-c2n[nH]c(=S)n2Cc2ccccc2)cc1 | i | 5.5% | 10.0% | ? | 2.82µM* | 11.2µM*
Cc1cc(C)c(S(C)(=O)=O)c(Oc2ccc(C(C)(C)C)cc2)n1 | i | -37.9% | 19.5% | 16.4µM* | -1.1% | 0.4%
Cc1c(CNC(=O)c2nn3c(c2Cl)NC(c2ccccc2)CC3C(F)(F)F)cnn1C (centres undefined) | i | -12.6% | -3.7% | 20.6µM* | 21.1% | -1.4%
Cc1ccc(-c2cc(C(=O)Nc3ccc(SC(F)F)cc3)no2)cc1F | i | nt | nt | ? | nt | nt
Cc1ccc2nc(-c3ccc(NC(=S)NC4CC(C)(C)NC(C)(C)C4)cc3)sc2c1 | ? | ? | 29.1µM* | i | ? | 1.1%
CC(=O)N1N=C(c2ccc(NS(=O)(=O)c3ccccc3)cc2)CC1c1ccco1 (centres undefined) | ? | 11.6µM* | ? | i | nt | nt
Cc1cccc(C(=O)N[C@H](C(=O)Nc2nnc(C3CC3)s2)C(C)C)c1 | i | 6.6% | 2.7% | ? | 8.6% | -6.8%
CC(=O)C(Sc1ncnc2sc3c(c12)CCCC3)C(C)=O | i | -0.2% | 4.1% | ? | 11.2µM* | 15.8µM*
CCN1CCN(C(c2cccs2)C(C)NC(=O)c2ccccc2OC)CC1 (centres undefined) | i | -2.4% | 11.7% | i | -42.0% | -5.9%
COc1ccccc1CNC(=O)C(=O)NCC1OCCN1S(=O)(=O)c1ccc(Br)cc1 (centres undefined) | i | 23.1µM* | 0.0% | ? | 40.8% | 1.5%
O=C(Nc1nnc(COc2ccc(Cl)cc2)s1)c1ccc([N+](=O)[O-])cc1 | i | 1.0% | 8.3% | ? | 6.0% | -6.5%
O=C(NCCc1c[nH]c2ccccc12)c1ccc2c(c1)OCO2 | i | -4.5% | 10.9% | i | -20.9% | -1.1%
CC1CN(c2nc3c(c(=O)[nH]c(=O)n3C)n2Cc2ccccc2F)CC(C)O1 (centres undefined) | i | -6.4% | -0.2% | 18.4µM* | -0.9% | -10.6%
CC1=NN(c2nc(-c3ccc(Cl)cc3)cs2)C(=O)C1 | i | 0.4% | ? | ? | 10µM* | ?
SMILES | KB-3-1 tox | SW480 rereplic | MCF10A rerep | KB-V1 cytotox | RORgamma inh | VP16 counter
COc1ccc(-c2ccc(CNc3ccc4[nH]c(=O)[nH]c4c3)o2)cc1Cl | i | nt | nt | i | nt | nt
CC(C)Cc1ccc(C(C)C(N)=NCCc2ccccc2)cc1 (centres undefined) | ? | 6.51µM* | ? | ? | ? | -13.5%
Cc1ccc(NC(=O)N2CCc3c(sc4c3CCCC4)C2c2ccccc2)cc1F (centres undefined) | i | nt | nt | i | nt | nt
COc1ccc(-c2nc3cnc(N4CCNCC4)nc3n(-c3ccccc3)c2=O)cc1 | nt | nt | nt | nt | -18.2% | -6.6%
COC(=O)c1cc2sc(Cl)cc2n1CC(=O)Nc1ccc(OC)c(OC)c1OC | i | 17.9% | 25.9µM* | i | ? | -1.6%
O=C(c1ccc(Cl)c(S(=O)(=O)N2CCCC2)c1)N1CCN(c2ccc(F)cc2)CC1 | ? | -3.2% | ? | 5.8µM* | 5.3% | 4.2%
COc1ccc(N2CCN(C(=O)C(C)n3c(=O)cc(C(F)(F)F)c4c(C)nn(C)c43)CC2)cc1 (centres undefined) | i | nt | nt | i | nt | nt
COc1ccc(Cn2c(O)c(C=Nc3ccc(OC)cc3)c3ccccc3c2=O)cc1 | i | -2.2% | -2.6% | i | 3.2% | -11.3%
CN(C)/N=C/C=C1\CC/C(=C\c2ccc(Br)cc2)C1=O | i | ? | -1.9% | i | 15.6% | 2.3%
Cc1cc(C(=O)Nc2ccc3ccccc3c2)c(C)o1 | i | 3.9% | -0.8% | i | 8.91µM* | ?
CCOC(=O)C1CCN(C(=O)/C=C/c2ccccc2)CC1 | i | -13.9% | 1.0% | i | ? | 11.7%
Cc1ccccc1/C=C1\CCCc2ccccc2C1=O | i | 18.3% | ? | i | -5.3% | 4.6%
Cc1onc(-c2ccccc2)c1C(=O)N/N=C/c1c[nH]c2ccccc12 | i | -47.2% | ? | ? | 2.82µM* | 7.08µM*
O=C1c2sccc2-c2cccc3cccc1c23 | i | nt | nt | i | nt | nt
Cc1nc(CS(=O)(=O)c2ccc(Cl)cc2)cc(Sc2ccc(Cl)cc2)n1 | i | -2.0% | 6.1% | ? | ? | 11.2µM*
COc1cc(NC(=O)c2ccc3c(SCC(=O)O)c4c(nc3c2)CCC4)cc(OC)c1OC | i | -10.3% | 9.9% | i | -4.4% | 2.6%
Cc1ccccc1Nc1cc(C(=O)NC2CCC(C)CC2)c2ccccc2n1 (centres undefined) | i | nt | nt | ? | nt | nt
Cc1ccc(C(=O)NCC(=O)OCc2c(F)cccc2Cl)cc1 | ? | 1.7% | -1.4% | i | nt | nt
COc1ccc2[nH]cc(CCNc3ncncc3-c3ccc(C(=O)N(C)C)cc3)c2c1 | nt | nt | nt | nt | 14.2% | -3.5%
CCCCn1c(NCc2cc(C)ccc2O)nc2ccccc21 | i | nt | nt | i | nt | nt

Assay outcomes from PubChem BioAssay.
